About 22,000 (6.9%) of roughly 320,000 compounds were called active. Another 27% or so got no clear call; they are omitted. Calls follow the shape of the dose curve; as a rule, active = well fitted inhibition curve with a large enough effect; inconclusive = small, poorly fitted or top-dose-only effect, or another doubt; inactive = no such curve, though single readings can be large or run the other way. The entries come from a sample that favours actives as a whole. A call without a number means that no potency is given here.
Experiment: Primary qHTS for delayed death inhibitors of the malarial parasite plastid, 96 hour incubation
Conditions: P. falciparum luciferase reporter growth; series mostly up to 28.7 µM
Source text: The goal of this screen is to discover new antimalarial compounds that act by inhibiting the development of the apicoplast in the malarial parasite Plasmodium falciparum. The biochemical processes that make this organelle essential for erythrocytic stage parasites are not well understood. However, antibiotics such as azithromycin and tetracycline, which target the apicoplast translational machinery, have a potent antimalarial effect.
We have developed a cell-based assay that measures parasite growth based on the expression of an integrated copy of a firefly luciferase reporter. To detect small molecules that cause this "delayed death" phenotype, erythrocytes infected with the luciferase-expressing parasites were incubated with compounds for either one or two generations, corresponding to 48 and 96 hours, respectively. Compounds that inhibit parasite growth in the second generation, but not the first, should be enriched in antimalarials that target the apicoplast. Growth inhibition is detected by a decrease in luciferase activity.
Assay Provider: David Fidock and Eric Ekland, Columbia University
Keywords: NIH Roadmap, MLPCN, MLI, MLSMR, qHTS, NCGC, qHTS, malaria, luciferase, viability
Four microliters of infected erythrocytes (2% hematocrit, 0.05% parasitemia final concentration) in culture medium were dispensed and the plates incubated for 96 hours at 37 C in 5% CO2. Two microliters of luciferase detection reagent was added and luminescence was detected by a ViewLux (PerkinElmer) reader.
With `COc1ccc(NC(=O)C2CCC(CNc3c(N4CCCCC4)c(=O)c3=O)CC2)c(OC)c1` (centres undefined) the Potency was “inactive”.
In the case of `COC(=O)CN1C(C)=Nc2ccc(Br)cc2C1c1ccccc1` (centres undefined), the Potency was “inactive”.
With `O=C(Cc1ccc(S(=O)(=O)N2CCOCC2)s1)N1CCN(c2ccc(C(F)(F)F)cc2[N+](=O)[O-])CC1` the Potency was 11.7 µM (active).
In the case of `CC(C)CCn1c(=O)c2c(nc3n2CCCN3Cc2ccccc2)n(C)c1=O`, the Potency was 6.57 µM (active).
With `Cc1ccc(CNS(=O)(=O)CCNC(=O)c2ccccc2)cc1` the Potency was “inactive”.
In the case of `CC1(C(=O)NCCc2c[nH]c3ccccc23)C=CC2(CCCCC2)N1C(=O)c1ccccc1` (centres undefined), the Potency was 11.7 µM (active).
For `CCOc1ccc(N(CC(=O)NCCc2ccc(OC)cc2)S(C)(=O)=O)cc1`, the Potency was “inactive”.
For `O=C(NNC(=O)c1cc(-c2ccccc2Cl)nc2ccccc12)c1csc(N2CCOCC2)n1`, the Potency was “inactive”.
For `Cc1ccc(S(=O)(=O)NC(=O)Nc2nc(-c3ccc(F)c(F)c3)cs2)cc1`, the Potency was “inactive”.
With `O=C(COC(=O)c1cccc(Cl)c1)NC1CCCCCCC1` the Potency was “inactive”.
For `COC(=O)c1cnc(Nc2cc(C)ccc2OC)c2ccccc12`, the Potency was “inactive”.
In the case of `CC(=O)Nc1cccc(C(=O)OCC(=O)c2ccc3c(c2)OCO3)c1`, the Potency was “inactive”.
For `CC1CCN(C(=O)c2ccccc2NC(=O)Cc2ccccc2)CC1`, the Potency was “inactive”.
With `CCn1c(COc2ccccc2)nnc1SCC(=O)NCc1ccco1` the Potency was “inactive”.
With `COc1ccc(-n2nc(C(=O)NCC(=O)N3CCC(C(N)=O)CC3)c3ccccc3c2=O)cc1OC` the Potency was “inactive”.
With `O=C(Nc1ccc(N2CCOCC2)c(Cl)c1)c1ccc(S(=O)(=O)N2CCOCC2)cc1` the Potency was “inactive”.
With `Cc1cc(-c2ccc(S(=O)(=O)N3CCN(c4cccc(C(F)(F)F)c4)CC3)s2)on1` the Potency was 13.1 µM (active).
With `O=C(Nc1cccc(F)c1)NC1CCCc2ccccc21` (centres undefined) the Potency was “inactive”.
With `CC(=O)Nc1ccc(S(=O)(=O)N(C)c2nc3ccccc3nc2Cl)cc1` the Potency was “inactive”.
With `Cn1c(=NC(=O)CSCC(=O)N2CCOCC2)sc2ccccc21` the Potency was “inactive”.
With `Cc1cc(C)c2c(Cn3ccnc3)cc(=O)oc2c1` the Potency was “inactive”.
For `CCOCCCNC(=S)Nc1ccc2nc(N3CCN(CC)CC3)cc(C)c2c1`, the Potency was “inactive”.
For `Cc1cccn2c(=O)nc(SCC(=O)NCc3ccccc3Cl)nc12`, the Potency was “inactive”.
In the case of `COc1cccc(CCNC(=O)c2cccc(NC(=O)C3=C(C)OCCS3)c2)c1`, the Potency was 11.7 µM (active).
For `CC(C)c1nnc(NC(=O)C2CC(=O)N(CCc3ccc(F)cc3)C2)s1` (centres undefined), the Potency was “inactive”.
For `CCC(=O)c1ccc(OCC(=O)OCC(=O)NC2CCCCCC2)cc1`, the Potency was “inactive”.
For `COc1ccc(CCNC(=O)CN2C(=O)COc3ccc(S(=O)(=O)N4CCCC4)cc32)cc1OC`, the Potency was “inactive”.
In the case of `O=C(Nc1ccc(Cl)cc1)N1CCc2[nH]c3ccccc3c2C1`, the Potency was “inactive”.
With `COc1ccc(NS(=O)(=O)c2ccc(C)c(C(=O)NNC(=O)c3csc(N4CCOCC4)n3)c2)cc1` the Potency was “inactive”.
For `CC(C)C(=O)Nc1oc(-c2ccccc2)cc1C#N`, the Potency was 2.08 µM (active).
With `COc1ccc(C(=O)N2CCCN(C)CC2)c(OC)c1` the Potency was “inactive”.
With `CCC(C)N(C(=O)CSc1ncnc2c1cnn2-c1ccccc1)C1CCS(=O)(=O)C1` (centres undefined) the Potency was “inactive”.
For `O=C(NC(Cc1ccccc1)C(=O)O)/C(=C\c1ccccc1)NC(=O)c1ccco1` (centres undefined), the Potency was “inactive”.
For `O=C1[C@@H]2C(Cc3ccc(O)cc3)NC3(C(=O)Nc4ccc(F)cc43)[C@@H]2C(=O)N1c1ccc(F)cc1` (some centres undefined), the activity change, negative = inhibition was -3.79% [at 5.75 µM] (inactive).
With `COc1ccccc1-n1nnnc1SCC(=O)NC(=O)Cc1ccccc1` the Potency was “inactive”.
In the case of `CCNC(=S)N(CCN(CC)CC)Cc1cc2cc3c(cc2[nH]c1=O)OCO3`, the Potency was “inactive”.
For `O=C(CN1CCN(C(=O)c2cccc(F)c2)CC1)Nc1ccccc1F`, the Potency was “inactive”.
With `CSc1ncccc1C(=O)Nc1ccc(C)cn1` the Potency was “inactive”.
For `CN=c1scc(-c2cc(OC)ccc2OC)n1/N=C/c1c(C)[nH]c2ccccc12`, the Potency was 6.57 µM (active).
With `Cc1cccc(C(C)C)c1NC(=O)COC(=O)C1CC(=O)N(Cc2ccccc2)C1` (centres undefined) the Potency was “inactive”.
For `CCCCN1C(=O)/C(=C/C=C2/C=Cc3ccccc3N2CC)SC1=S`, the Potency was 0.117 µM (active).
With `O=C(O)c1ccc(NC(=O)c2cn(-c3ccccc3)nc2-c2ccc(Cl)cc2)cc1` the Potency was “inactive”.
For `CCOc1ccc(N(CC(=O)Nc2ccccc2F)S(=O)(=O)c2c(C)[nH]c(=O)[nH]c2=O)cc1`, the Potency was “inactive”.
For `Cc1cccc(OCCC(=O)Nc2ccccc2C(N)=O)c1`, the Potency was “inactive”.
For `COc1ccc(C(C#N)(CC(=O)O)c2cnccn2)cc1OC` (centres undefined), the Potency was “inactive”.
With `O=C(Nc1ccccc1N1CCOCC1)c1ccc(OCc2cscn2)cc1` the Potency was “inactive”.
With `C=CCN1C(=O)C(O)(CC(=O)c2ccccn2)c2ccccc21` (centres undefined) the Potency was “inactive”.
In the case of `NS(=O)(=O)c1ccc(Nc2nc(-c3ccccc3)cs2)cc1`, the Potency was “inactive”.
For `O=S(=O)(c1cccc(Cn2nnc(-c3ccc(F)cc3)n2)c1)N1CCOCC1`, the Potency was “inactive”.
For `CCC(=O)Nc1cccc(C2=NOC3(C2)C[C@@H](C(N)=O)N(C(=O)c2cc([N+](=O)[O-])cc([N+](=O)[O-])c2C)C3)c1` (some centres undefined), the Potency was 0.0657 µM (active).
For `CCCS(=O)(=O)N1CCC(CCOc2ccccc2)(C(=O)OCC)CC1`, the Potency was “inactive”.
In the case of `CC(=O)N/C(=C\c1ccc(F)cc1)C(=O)NC(Cc1ccccc1)C(=O)O` (centres undefined), the Potency was “inactive”.
In the case of `Cc1occc1C(=O)NC1CCCN(Cc2ccc(CC(C)C)cc2)C1` (centres undefined), the Potency was “inactive”.
For `COCCCNC(=S)N1CCN(c2nc(-c3cccc(OC)c3)cs2)CC1`, the Potency was “inactive”.

Source: PubChem BioAssay AID504834 (National Center for Advancing Translational Sciences (NCATS), 2011)
Potency is read from the fitted curve at half-maximal effect.
